# According to the supplement of paper PMC11624193, “Coupling cellular drug-target engagement to downstream pharmacology with CeTEAM” (Nature Communications, 2024):
# Several values for one entry are separate records, joined by “and”; a condition that tells them apart may be missing. Equal values may be shown once. Where a name gives a salt, the structure may show the parent alone.
# Target: PARP1 L713F-nLuc biosensor (HCT116) (UniProt P09874)
# Test: PARP1 L713F-nLuc/akaLuc ratio relative to DMSO control (biosensor stabilization) (fold change); higher = more PARP1 biosensor stabilization (target engagement / stabilizer), active = hit call of the paper
# Settings: stock concentration (mM; final µM = stock mM x 1): 10; 24 h;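 active = log2 fold change beyond 2 SD from the library mean after excluding viability outliers; inactive = within 2 SD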
# PARP1 L713F-nLuc biosensor (HCT116), sequence (P09874 whole entry L713F, looked up): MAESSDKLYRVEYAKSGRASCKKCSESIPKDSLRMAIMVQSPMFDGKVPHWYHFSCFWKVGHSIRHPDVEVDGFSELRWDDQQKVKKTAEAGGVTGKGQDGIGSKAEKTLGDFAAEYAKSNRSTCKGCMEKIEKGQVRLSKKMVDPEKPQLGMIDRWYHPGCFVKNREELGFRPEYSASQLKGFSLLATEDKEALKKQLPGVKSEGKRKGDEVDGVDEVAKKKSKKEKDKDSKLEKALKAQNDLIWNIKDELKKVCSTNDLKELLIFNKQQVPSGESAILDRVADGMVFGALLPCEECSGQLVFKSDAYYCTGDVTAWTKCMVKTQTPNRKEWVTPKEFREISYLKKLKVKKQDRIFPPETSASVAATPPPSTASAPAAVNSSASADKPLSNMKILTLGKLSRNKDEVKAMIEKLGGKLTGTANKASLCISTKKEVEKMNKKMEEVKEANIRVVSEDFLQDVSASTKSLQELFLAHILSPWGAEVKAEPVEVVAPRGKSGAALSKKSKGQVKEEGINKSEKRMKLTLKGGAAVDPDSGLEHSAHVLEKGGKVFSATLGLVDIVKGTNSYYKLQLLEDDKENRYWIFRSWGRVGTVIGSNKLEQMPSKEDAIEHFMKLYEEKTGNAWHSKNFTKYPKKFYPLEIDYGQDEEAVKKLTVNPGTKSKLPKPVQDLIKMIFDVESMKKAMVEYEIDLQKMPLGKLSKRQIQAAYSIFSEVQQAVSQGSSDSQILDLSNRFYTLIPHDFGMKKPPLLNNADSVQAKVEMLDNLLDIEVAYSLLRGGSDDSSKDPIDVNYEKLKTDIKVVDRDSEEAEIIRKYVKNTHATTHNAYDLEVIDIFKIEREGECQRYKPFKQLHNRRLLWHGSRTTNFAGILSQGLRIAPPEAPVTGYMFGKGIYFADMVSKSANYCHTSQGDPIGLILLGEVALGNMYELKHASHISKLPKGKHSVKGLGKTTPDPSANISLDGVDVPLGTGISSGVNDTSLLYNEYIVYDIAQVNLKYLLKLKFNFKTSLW
row,SMILES,PARP1 L713F-nLuc/akaLuc ratio
1,Cc1cnc(NC(=O)Nc2cc(Br)c(C)cc2OC[C@@H]2CNCCO2)cn1,0.787 (inactive)
2,NC1(c2ccc(-c3nc4ccn5c(=O)[nH]nc5c4cc3-c3ccccc3)cc2)CCC1,0.79 (inactive)
3,"C[C@H](Nc1ncnc2nc[nH]c12)c1cc2cccc(Cl)c2c(=O)n1-c1ccccc1 [Duvelisib (IPI-145, INK1197)]",0.838 (inactive)
4,CCS(=O)(=O)N1CCN(c2ccc(Nc3ncc(C(N)=O)c(NC4CC4)n3)cc2)CC1 [Cerdulatinib (hydrochloride)],1.06 (inactive)
5,C[C@@H](COCCC(=O)N1CCN(c2ncc(C(F)(F)F)cn2)CC1)Nc1cn[nH]c(=O)c1C(F)(F)F,2.09 (inactive)
6,"O=C(c1ccc(F)c(F)c1Nc1ccc(I)cc1F)N1CC(O)([C@@H]2CCCCN2)C1 [Cobimetinib (GDC-0973, RG7420)]",0.687 (inactive)
7,COc1cc2nc(N3CCCC3)nc(NCCCCCN3CCCC3)c2cc1OC,0.881 (inactive)
8,NC(=O)[C@@H]1CCCc2c1[nH]c1ccc(Cl)cc21 [(R)-Selisistat],0.592 (inactive)
9,OC(COc1ccc(C(F)(F)F)cc1)CN(Cc1ccccc1)Cc1ccccc1 (stereo unspecified),1.03 (inactive)
10,CN1CCN(c2ccc3nc(-c4c(N)c5c(F)cccc5[nH]c4=O)[nH]c3c2)CC1 [Dovitinib (TKI258) Lactate],0.754 (inactive)
11,CNC(=O)c1cc(Oc2ccc(NC(=O)Nc3ccc(Cl)c(C(F)(F)F)c3)c(F)c2)ccn1 [Regorafenib (BAY 73-4506)],0.687 (inactive)
12,COc1cc2ncnc(Nc3cccc(Cl)c3F)c2cc1OC(=O)N1CCN(C)C[C@H]1C,1.31 (inactive)
13,Nc1ncc(-c2cccc(N3CCNCC3)c2)cc1C(=O)Nc1ccncc1 [PKC-iota inhibitor 1],1.02 (inactive)
14,C[C@@H](Nc1cc(F)cc(F)c1)c1cc(C(=O)N(C)C)cc2c(=O)cc(N3CCOCC3)oc12,0.667 (inactive)
15,COC(=O)c1ccc(OC(=O)CCCCCCC(=O)NO)cc1 [Remetinostat],1.25 (inactive)
16,N#C/C(=C\c1ccc(O)c(O)c1)C(=O)NCc1ccccc1,1.13 (inactive) and 0.936 (inactive)

row,SMILES,PARP1 L713F-nLuc/akaLuc ratio
1,Cn1ncc(Cl)c1-c1cc(C(=O)N[C@H](CN)Cc2cccc(F)c2)sc1Cl [Afuresertib],1.63 (inactive)
2,O[C@@H]1CO[C@H]2[C@@H]1OC[C@H]2Oc1nc2nc(-c3ccc(-c4ccccc4)cc3)c(Cl)cc2[nH]1,0.439 (inactive)
3,Nc1nc(OCc2ccc(CNC(=O)C(F)(F)F)cc2)c2[nH]cnc2n1 [PIN1 inhibitor API-1],1.38 (inactive)
4,C[C@]12CCCN1CC1=NNC(=O)c3cc(F)cc4[nH]c2c1c34 [Pamiparib],5.97 (active)
5,CN(C)CCCNC(=O)c1ccc(-c2cc(O)c3ncccc3c2)cc1,0.5 (inactive)
6,CN(Cc1cnc2nc(N)nc(N)c2n1)c1ccc(C(=O)N[C@@H](CCC(=O)O)C(=O)O)cc1 [Methotrexate],0.755 (inactive)
7,COc1cc2ncnc(Nc3ccc(O)c(Br)c3)c2cc1OC,0.973 (inactive)
8,COc1ccc(/C=C/C(=O)NO)c(-c2ccc(-c3ccccc3)cc2)c1,0.65 (inactive)
9,O=C(/C=C\n1cnc(-c2cc(C(F)(F)F)cc(C(F)(F)F)c2)n1)NNc1cnccn1 [Selinexor (KPT-330)],0.434 (inactive)
10,C[C@@H](Oc1cc(-n2cnc3ccc(CN4CCN(C)CC4)cc32)sc1C(N)=O)c1ccccc1C(F)(F)F,0.601 (inactive)
11,CCCc1cc(C)[nH]c(=O)c1CNC(=O)c1cc(-c2ccc(N3CCN(C(C)C)CC3)nc2)cc2c1cnn2C(C)C,0.862 (inactive)
12,CCN(CC)C(=O)c1ccc(Nc2nc(OCC3CCCCC3)c3[nH]cnc3n2)cc1,0.71 (inactive)
13,COc1ccc2cc3[n+](cc2c1OC)CCc1cc(O)c(O)cc1-3 [Demethyleneberberine],1.47 (inactive)
14,Cc1nc(F)ccc1-c1cc(Cn2ccn(C)c2=N)cc(C(=O)NCc2ccc(Cl)c(Cl)c2)c1,0.928 (inactive)
15,Cc1ccc(C(=O)Nc2ccc(S(=O)(=O)O)c3cc(S(=O)(=O)O)cc(S(=O)(=O)O)c23)cc1NC(=O)c1cccc(NC(=O)Nc2cccc(C(=O)Nc3cc(C(=O)Nc4ccc(S(=O)(=O)O)c5cc(S(=O)(=O)O)cc(S(=O)(=O)O)c45)ccc3C)c2)c1 [Suramin (sodium salt)],0.738 (inactive)
